# According to PubChem BioAssay AID1347417 (National Center for Advancing Translational Sciences (NCATS), 2020):
# Among all 120,000 compounds or so, about 5,300 (4.4%) were called active. Roughly 22% stayed inconclusive and do not appear here. The list comes from a sample in which actives are over-represented; it also holds similar structures and randomly drawn compounds. A call without a number means that no potency is given here. Values without a mark were called inactive. Calls follow the shape of the dose curve; as a rule, active = well fitted inhibition curve with a large enough effect; inconclusive = small, poorly fitted or top-dose-only effect; inactive = no such curve, though single readings can be large or run the other way.
# Assay: qHTS Primary assay for Inhibitors of Plasmodium falciparum Dd2 growth in vitro; also: nearly all actives have a fitted effect of over 65% in size
# Conditions: P. falciparum Dd2 growth, SYBR Green, 72 h; series mostly up to 28.9 µM
# In short: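 Infected erythrocytes (Dd2, 0.3% parasitemia, 2.5% hematocrit final) are added to compound in RPMI-1640/Albumax II medium, grown 72 h at 37C in low oxygen, then lysed with saponin/Triton-X containing SYBR Green and read by fluorescence.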
# Potency is read from the fitted curve at half-maximal effect.
Compound,Potency,"activity, negative = inhibition"
O=C(NC1CCCc2c1[nH]c1ccc(F)cc21)c1n[nH]c2c1CCCC2 (stereo not drawn),inactive,–
COc1cc2c(cc1OC)C(CNC(=O)c1cccc(Cl)c1)N(C(=O)Nc1ccccc1)CC2 (stereo not drawn),inactive,–
CCc1cc2c(-c3ccccc3)cc(=O)oc2c2c1OCN(Cc1ccc(C)cc1)C2,2.24 µM (active),–
O=C(O)Cn1ccc2cc(OCCc3cccc(-c4cccnc4)c3)cnc21,inactive,–
COc1ccc(-c2ccc3c(c2)C(=O)N2CCN(C(=O)CC4(CC(=O)O)CCCC4)C[C@H]2C(=O)N3)cc1,inactive,–
Cc1ccc2[nH]nc(C(=O)N3C[C@@H](C(=O)O)[C@H](c4ccc(F)cc4)C3)c2c1,inactive,–
COc1ccc(NC(=O)C2CCCN(S(=O)(=O)c3cccc4nonc34)C2)cc1Cl (stereo not drawn),inactive,–
COc1ccc(C(=O)N2CCC(Oc3ncccc3C(=O)N(C)C)C2)c(OC)c1 (stereo not drawn),inactive,–
O=C(CCNc1c(-c2ccccc2)nc2cnccn12)N1CCC(N2CCCCC2)CC1,inactive,–
COc1ccc(-c2nc(CN3CCOC(CN)C3)c(C)o2)c2ccccc12 (stereo not drawn),12.6 µM (active),–
CC(=O)N1CCc2nc(C3CC3)nc(-c3ccc(Cl)cc3)c2C1,–,-17.7% [at 44.1 µM]
Cc1nc(-c2c3n(c(=O)n(Cc4ccc(Br)cc4)c2=O)CCCCC3)no1,inactive,–
Cc1ccc(NC(=O)N2CC3CC(C2)[C@H]2CCCC(=O)N2C3)cc1F (stereo partly drawn),inactive,–
Cc1noc(C)c1-c1cc(-c2ccccc2Oc2ccccc2)cn2cncc12,5.62 µM (active),–
COc1ccc(-c2cc(N3CCC(NC(=O)c4cccc(C)c4)CC3)n[nH]2)cc1,inactive,–
CCOCCCNC(=O)N1C[C@@H](Oc2cccnc2)C[C@@H]1C(=O)N1CCOCC1,inactive,–
Cc1ccc(-c2nnc(Nc3cccc(Br)c3)c3ccccc23)cc1S(=O)(=O)NCC1CCCO1 (stereo not drawn),11.2 µM (active),–
Cc1cccc(-n2nc(-c3c(C)nc4scc(CC(=O)NCc5ccco5)n4c3=O)cc2C)c1C,inactive,–
COc1ccccc1CNC(=O)CN1CCCC(CO)(CC2CC2)C1 (stereo not drawn),inactive,–
CCS(=O)(=O)N1CCC2(CC1)CC(N1CCN(C(C)C)CC1)CCO2 (stereo not drawn),inactive,–
Cc1ccc(CN2COc3cc(C)c4c(oc(=O)c5ccccc54)c3C2)cc1,1.12 µM (active),–
Cc1oc2ccn(Cc3cccc(F)c3)c(=O)c2c1C(=O)NCc1cccnc1,inactive,–
CCOc1ccccc1C(=O)N1CCC(Oc2ncccc2C(=O)N(C)C)C1 (stereo not drawn),inactive,–
Cc1noc(-c2cn(C3CCN(C(=O)c4ccoc4)CC3)nn2)n1,inactive,–
Cc1cc(C)cc(C(=O)Nc2ccc3c(N4CCCC4)ncnc3c2)c1,0.708 µM (active),–

Compound,Potency,"activity, negative = inhibition"
CCC(CC)c1cc([C@H]2CN3CC[C@H]2C[C@@H]3CNS(=O)(=O)Cc2ccccc2)nc(-c2ccncc2)n1,inactive,–
Cc1nn(-c2ccc(C(C)C)cc2)c(C)c1[C@@H]1C=C[C@@H](NC(=O)Nc2ccccc2)C1,11.2 µM (active),–
Cc1ccccc1CNC(=O)c1ccc2c(c1)N(C)C1CCCCN1C2=O (stereo not drawn),4.47 µM (active),–
O=C(c1cc2cccnn2n1)N1CCOCC1,inactive,–
COc1ccc(-c2cc(-c3ccc(F)cc3)nc3c2COc2ccccc2-3)cc1,inactive,–
Cc1ccc(CNC(=O)c2ccc3c(c2)N(C)C2CCCCN2C3=O)cc1C (stereo not drawn),inactive,–
CC(C)Cc1ccc(S(=O)(=O)N2CCCC2c2nncn2Cc2ccncc2)cc1 (stereo not drawn),inactive,–
O=C1Nc2ccc(Br)cc2C(=O)N2CCN(C(=O)C3CCCCC3)C[C@H]12,inactive,–
COc1ccc(-c2nc(C(C)C)nc3c2CCN([S+](=O)([O-])c2cccc(C(F)(F)F)c2)CC3)cc1,7.08 µM (active),–
Cc1nn(Cc2ccccc2)c(C)c1[C@@H]1C=C[C@@H](NC(=O)NC(C)C)C1,inactive,–
COCc1cc(CC2(NCC(C)(C)C)COC2)no1,–,-17.5% [at 44.1 µM]
Cc1ccccc1CN1CCC(N2CCCC(C(=O)NC3CC3)C2)CC1 (stereo not drawn),inactive,–
COc1cc2c(cc1Oc1cccc(N(C)C)c1)NC(=O)C21CCN(Cc2ccccn2)CC1,inactive,–
O=C(N[C@H]1CCOC[C@H]1C1CCOCC1)c1cccc2nccnc12,inactive,–
CN(C)c1ccc(C(CNS(=O)(=O)c2cc(F)ccc2F)N2CCOCC2)cc1 (stereo not drawn),inactive,–
C[C@@H](NC(=O)C[C@@H]1[C@H](O)CC[C@@H]2[C@](C)(CO)[C@H](O)CC[C@]21C)c1ccccc1,inactive,–
Cc1ccc(-n2c(=O)c3cccnc3n2CC(=O)Nc2ccccc2C(F)(F)F)cc1C,8.91 µM (active),–
N#Cc1cccc(NC(=O)NC[C@H]2C[C@@H]3CCN2C[C@@H]3CN2CCN(c3ncccn3)CC2)c1,inactive,–
O=C(N[C@@H]1C[C@H](Cn2cc(CN3CCS(=O)(=O)CC3)nn2)[C@@H](O)[C@H]1O)c1cnccn1,inactive,–
COCC(=O)NC[C@H]1CCN(Cc2cn(C)c3ccccc23)C[C@H]1N(C)C,inactive,–
CCN1CCN(C(=O)C23CCCC=C2N(C2CCCC2)C(=O)CC3)CC1 (stereo not drawn),inactive,–
C=CCNC(=O)N1CCC(C2CCN(Cc3cccc(F)c3F)CC2)C1 (stereo not drawn),inactive,–
CN(C)C[C@H]1C[C@@H](CO)CN(C(=O)CCc2ccncc2)C1,inactive,–
COc1ccc(C(=O)Nc2cccc(-c3nnc4n3CCCC4)c2)cc1,10 µM (active),–
OCc1ccc(-c2cc(-c3cccnc3)c3cncn3c2)cc1,inactive,–

Compound,Potency,"activity, negative = inhibition"
COc1ccc(-c2nc(Cn3c(=O)cc(C)c4c(C)nn(-c5ccccc5)c43)c(C)o2)cc1OC,inactive,–
O=C(CN1CC2CC(C1)[C@H]1CCCC(=O)N1C2)N1CCN(c2ccccn2)CC1 (stereo partly drawn),inactive,–
Cc1nn(CCC#N)c(C)c1[C@@H]1C=C[C@@H](NS(=O)(=O)c2ccccc2)C1,inactive,–
CCC(CC)c1cc([C@H]2CN3CC[C@H]2C[C@@H]3CNC(=O)NCc2ccccc2)nc(-c2ccncc2)n1,0.631 µM (active),–
COc1ccc(C(=O)NC2CCN(c3cc(-c4cccs4)[nH]n3)C2)cc1F (stereo not drawn),inactive,–
O=C(Cc1cccs1)NC1CCCN(c2cc(-c3ccccc3)[nH]n2)C1 (stereo not drawn),inactive,–
O=C(c1n[nH]c(=O)c2ccccc12)N1CC2CC(C1)[C@H]1CCCC(=O)N1C2 (stereo partly drawn),inactive,–
CN1C(=O)CC(C(=O)O)C12CCN(Cc1cccc(OC(F)F)c1)CC2 (stereo not drawn),inactive,–
N#CCCN1CCN(C(=O)c2cn3ccnc(-c4ccccc4)c3n2)CC1,inactive,–
NS(=O)(=O)c1ccc(NC(=O)COc2ccc(S(=O)(=O)NC3CCCCC3)cc2)cc1,inactive,–
CC(=O)N1CCN(c2ccc3nnc(-c4ccc(C)cn4)n3n2)CC1,inactive,–
CCc1ccc(CNC(=O)C2CCN(c3nnc(C)c4c(C)n(-c5ccc(C)cc5)nc34)CC2)cc1,10 µM (active),–
CN1C(=O)[C@H]2CN(Cc3ccccc3Cl)C[C@H]2C1=O,inactive,–
O=C(NC[C@H]1C[C@@H]2CCN1C[C@@H]2CN1CCN(c2ncccn2)CC1)c1ccc(C(F)(F)F)cc1,inactive,–
COc1cccc(CC(=O)N2CCC(c3nc(CCOc4ccc(F)cc4)no3)C2)c1 (stereo not drawn),inactive,–
CCn1c(=O)c2ccnn2c2ccc(C(=O)NC3CCCCC3)cc21,inactive,–
Cc1nn(-c2ccccc2)c(C)c1[C@@H]1C=C[C@@H](NC(=O)c2ccc3c(c2)OCO3)C1,inactive,–
Cn1c(=O)c(=O)n(C)c2cc(NC(=O)c3ccccc3Br)ccc21,inactive,–
Cc1ccc(Cn2c(=O)n(Cc3nc(-c4ccccc4)no3)c(=O)c3cc4c(cc32)OCO4)cc1,inactive,–
CCn1c2c(c(=O)n1Cc1ccccc1)CCN(C(=O)Cc1ccc3c(c1)OCO3)C2,inactive,–
COCCn1cc(CN2CCN(c3ccccc3F)CC2)ccc1=O,inactive,–
CCOc1ccc2c(n1)CCN(C(=O)Nc1ccc(OC)cc1C)C2,inactive,–
O=C(O)CN1CC2(CCC1=O)CCN(C(=O)C1CNC(=O)C1)CC2 (stereo not drawn),inactive,–
Cc1ccc(C(=O)Nc2ccc3c(N4CCCCC4)ncnc3c2)s1,5.01 µM (active),–
O=C(CC1CC1)N1C[C@H]2OC(=O)N(CCc3cccc(Cl)c3)[C@H]2C1,inactive,–

Compound,Potency,"activity, negative = inhibition"
CCCN1CCN(C(=O)CC2CCCN(c3cnn(CCOC)c(=O)c3)C2)CC1 (stereo not drawn),inactive,–
O=C(Nc1ccc(C2(C(=O)N3CCCCCC3)CCC2)cc1)C1CC1,inactive,–
O=C(CCc1cc(Cl)no1)N1CCCC(c2nc(C3CCOCC3)no2)C1 (stereo not drawn),inactive,–
CC(C)N1C[C@H](O)C[C@H]1c1nnc2n1CCN(C(=O)CCCc1ccccc1)C2,inactive,–
COc1ccc(CN2CCOc3nc(-c4cc(F)cc(OC)c4)ncc3C2=O)cc1,inactive,–
O=C(CC1CCCN(c2cnn(CC3CC3)c(=O)c2)C1)NCc1cc(F)cc(F)c1 (stereo not drawn),inactive,–
CCn1ncc(N2CCCC(CC(=O)NCc3ccc(OC)cc3)C2)cc1=O (stereo not drawn),inactive,–
COc1ccc(-c2cc(N3CCCC(NC(=O)c4cc(F)ccc4Cl)C3)n[nH]2)cc1 (stereo not drawn),8.91 µM (active),–
Cn1cc(CNC(=O)C[C@@H]2C[C@H]3O[C@H](CNC4Cc5ccccc5C4)[C@@H](O)[C@H]3O2)cn1,–,20.1% [at 44.1 µM]
COCCc1noc(-c2ccc(NC(C)c3ncccc3C)nc2)n1 (stereo not drawn),inactive,–
CCOC(=O)N1CCc2c(sc3c2C(=O)NC(c2ccccc2F)N3)C1 (stereo not drawn),inactive,–
CCOc1ccc(C(=O)N2CCN(c3cc(-c4cccs4)[nH]n3)CC2)cc1,inactive,–
CCc1nc2ccc(C(=O)N3CCN(c4cc(Cl)ccc4C)CC3)cc2nc1CC,11.2 µM (active),–
C=CCNC(=O)N1CC[C@H]2CC(=O)N(CC(N)=O)CC[C@H]2C1,inactive,–
CCc1cccc(-n2nnnc2N2CCN(C(=O)Nc3ccc(C)c(OC)c3)CC2)c1,inactive,–
COCCN1CCCCCC(O)c2cc(C(=O)Nc3cccc(OC)c3)ccc21 (stereo not drawn),inactive,–
CC(C)(C)CC(=O)Nc1ccc2c(N3CCOCC3)ncnc2c1,inactive,–
COCCNC(=O)c1nc(-c2cc(Cl)cc(Cl)c2)c2ccccn12,inactive,–
CCOC(=O)C1CCN(c2nc3c(S(=O)(=O)c4ccc(CC)cc4)nnn3c3ccc(Cl)cc23)CC1,inactive,–
O=C(NC1CCCN(c2cc(-c3ccc(Cl)cc3)[nH]n2)C1)c1ccccc1F (stereo not drawn),inactive,–
CNC(=O)[C@@H]1C[C@H](n2cc(CN(C)C(=O)c3cccc(F)c3F)nn2)CN1,inactive,–
CCCCN(C)CCNC(=O)C1CCCN(S(=O)(=O)c2cccc3nsnc23)C1 (stereo not drawn),5.01 µM (active),–
Cc1cnc(C(=O)N(C)C2CCc3nnc(C)n3CC2)cn1 (stereo not drawn),inactive,–
